The record followed here is PubChem BioAssay (NCATS).

Records with an inconclusive call do not appear. Active and inactive are the calls of the source. Calls come from the whole dose curve; as a rule, active = well fitted cell-killing curve with a large enough effect; inconclusive = small, poorly fitted or top-dose-only effect, or effect the other way; inactive = no such curve, though single readings can be large or run the other way.
Note: nearly all actives have a fitted effect of over 65% in size.
Potency is the fitted concentration of half-maximal effect.

A short description of one assay: Quantitative High-Throughput drug screen in 47 multiple myeloma cell lines against the NCATS MIPE library collection: OCIMY7_PLB cell viability assay (AID 1918987). As to conditions: OCI-MY7 myeloma viability, CellTiter-Glo ATP, 48 h; series mostly up to 45.8 µM; viability (% of DMSO): at the top concentration. The method, boiled down:
(§1)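 Myeloma cells (500/well) treated with MIPE 4.0 compounds for 48 h at 37 °C, 5% CO2. Viability read as ATP via CellTiter-Glo luminescence after 5 min at RT; DMSO-only wells = 100%, media-only = 0% viability.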
Consider `CNC(=O)c1ccc(N2C(=S)N(c3cnc(C#N)c(C(F)(F)F)c3)C(=O)C23CCC3)cc1F`, for which the Potency is 526 nM (active).
On the same count and under the same terms, then `C=CC(=O)Nc1cccc(Oc2nc(Nc3ccc(N4CCN(C)CC4)cc3OC)ncc2Cl)c1`, with 1 nM (active).
As to `COc1ccc(-n2nc(C(N)=O)c3c2C(=O)N(c2ccc(N4CCCCC4=O)cc2)CC3)cc1`, the “viability (% of DMSO)” value was 180% (inactive).
On to `OCc1ccc(-c2ccc(-c3ccc(CO)s3)o2)s1`, for which the Potency was 1870 nM (active).
On the same count and under the same terms, for `c1nc2nc(Nc3ccc(N4CCOCC4)cc3)nc(NC3CCCCC3)c2[nH]1` the value was 3320 nM (active).
Turning to `COc1cc(OC2CCN(C)CC2)ccc1Nc1ncc2c(n1)n(C1CCCC1)c(=O)n2C`, the Potency is 2960 nM (active).
With `Nc1ncnc2c1c(-c1cccc(OCc3ccccc3)c1)cn2C1CC(CN2CCCC2)C1` (configuration not stated), the Potency was 1480 nM (active).
On to `CC(C)c1cc(C(=O)N2Cc3ccc(CN4CCN(C)CC4)cc3C2)c(O)cc1O`, for which the Potency is 26.4 nM (active).

Another assay is described as follows: Quantitative High-Throughput drug screen in 47 multiple myeloma cell lines against the NCATS MIPE library collection: OCIMY5_PLB cell viability assay (AID 1918988). As to conditions: OCI-MY5 myeloma viability, ATP luminescence, 48 h; series mostly up to 45.8 µM; viability, % of control: at the top concentration. An outline of the steps:
as §1
On to `COc1ccc(-c2cc3c(C)nc(N)nc3n(C3CCC(OCCO)CC3)c2=O)cn1` (configuration not stated), for which the Potency is 83.3 nM (active).
Still for that read-out and setting: then `CCc1c2c(nc3ccc(O)cc13)-c1cc3c(c(=O)n1C2)COC(=O)[C@]3(O)CC`, with 1180 nM (active); and `Cc1ccc(NC(=O)C2(c3ccc4c(c3)OC(F)(F)O4)CC2)nc1-c1cccc(C(=O)O)c1`, with 46.9 nM (active); and `C#Cc1cccc(Nc2ncnc3cc(OC)c(OCCCCCCC(=O)NO)cc23)c1`, with 5.3 nM (active).
For the compound `O=C(O)[C@H](Cc1c[nH]c2ccccc12)N1C(=O)c2ccccc2C1=O`, the “viability, % of control” value is 167% [at 92.2 µM] (inactive).
For `O=C(O)c1ccc2cc(-c3ccc(O)c(C45CC6CC(CC(C6)C4)C5)c3)ccc2c1`, the Potency was 2960 nM (active).
The same measure, in the same setting: then `CC(NCc1ccc2c(c1)nc(NC(=O)c1ccc(-c3cn[nH]c3)s1)n2CC(C)(C)O)C(C)(C)C` (configuration not stated), with 235 nM (active).
Same read-out and setting: then `Cc1cc(N2CCOCC2)cc2[nH]c(-c3c(NC[C@@H](O)c4cccc(Cl)c4)cc[nH]c3=O)nc12`, with 1660 nM (active).
Same read-out and setting: then `CC1(O)CC(c2nc(-c3ccc4ccc(-c5ccccc5)nc4c3)c3c(N)nccn23)C1` (configuration not stated), with 235 nM (active); and `Nc1cc(C(F)(F)F)c(-c2cc(N3CCOCC3)nc(N3CCOCC3)n2)cn1`, with 187 nM (active); and `Nc1ncnc2c1c(-c1cnc3[nH]ccc3c1)nn2C1CCCC1`, with 3320 nM (active).
Take `CCN(CC)CCCCNc1ncc2cc(-c3cc(OC)cc(OC)c3)c(NC(=O)NC(C)(C)C)nc2n1`: the Potency was 16600 nM (active).
As for `CCOc1ccccc1OCCNC(C)Cc1ccc(OC)c(S(N)(=O)=O)c1` (configuration not stated), the “viability, % of control” value is 132% (inactive).
For `COc1cc2nccc(Oc3ccc(NC(=O)C4(C(=O)Nc5ccc(F)cc5)CC4)cc3)c2cc1OC`, the Potency was 18700 nM (active).
In the case of `C[C@@]12O[C@@H](C[C@]1(O)CO)n1c3ccccc3c3c4c(c5c6ccccc6n2c5c31)CNC4=O`, the Potency was 526 nM (active).
With `CN(C)CC=CC(=O)Nc1cc2c(Nc3ccc(F)c(Cl)c3)ncnc2cc1O[C@H]1CCOC1`, the Potency is 3320 nM (active).
On to `O=c1[nH]nc(Sc2ncc([N+](=O)[O-])s2)n1-c1ccc2c(c1)OCCO2`, for which the Potency was 2960 nM (active).
The same measure, in the same setting: then `COc1cc2c(NC3CCN(C(C)C)CC3)nc(C3CCCCC3)nc2cc1OCCCN1CCCC1`, with 6620 nM (active); and `O=C(Nc1cc(C(F)(F)F)cc(C(F)(F)F)c1)c1cc(Cl)ccc1O`, with 2350 nM (active); and `CCCCc1nc2cc(C=CC(=O)NO)ccc2n1CCN(CC)CC`, with 41.8 nM (active).
On to `Cn1cc(-c2[nH]c3cc(NC(=O)[C@H](N)C4CCCCC4)cc4c3c2C=NNC4=O)cn1`, for which the Potency was 1480 nM (active).
As for `O=C(C=Cc1cccc(S(=O)(=O)Nc2ccccc2)c1)NO`, the Potency is 1210 nM (active).
On the same count and under the same terms, for `CC(=O)OCC(=O)[C@@]1(O)[C@H](C)C[C@H]2[C@@H]3C=C(C)C4=Cc5c(cnn5-c5ccccc5)C[C@]4(C)[C@@H]3[C@@H](O)C[C@@]21C` the value was 7430 nM (active); for `CC1(C)CCC(c2ccc(Cl)cc2)=C(CN2CCN(c3ccc(C(=O)NS(=O)(=O)c4ccc(N[C@H](CCN5CCOCC5)CSc5ccccc5)c(S(=O)(=O)C(F)(F)F)c4)cc3)CC2)C1`, 37.2 nM (active).
As to `CCn1cc(-c2ccnc3[nH]c(-c4cccc(CN(C)C)c4)cc23)c(-c2ccc(NC(=O)N(C)C)cc2)n1`, the Potency is 4180 nM (active).
On the same count and under the same terms, then `O=C(c1ccc(Nc2nccc(-c3cc4ccccc4s3)n2)cc1)N1CCC(N2CCCC2)CC1`, with 8330 nM (active); and `CNC(=O)c1ccc(N2C(=S)N(c3cnc(C#N)c(C(F)(F)F)c3)C(=O)C23CCC3)cc1F`, with 118 nM (active); and `C=CC(=O)Nc1cccc(Oc2nc(Nc3ccc(N4CCN(C)CC4)cc3OC)ncc2Cl)c1`, with 2.6 nM (active).
Turning to `COc1ccc(-n2nc(C(N)=O)c3c2C(=O)N(c2ccc(N4CCCCC4=O)cc2)CC3)cc1`, the “viability, % of control” value is 169% (inactive).
As for `OCc1ccc(-c2ccc(-c3ccc(CO)s3)o2)s1`, the Potency is 16600 nM (active).
For the compound `c1nc2nc(Nc3ccc(N4CCOCC4)cc3)nc(NC3CCCCC3)c2[nH]1`, the Potency is 18700 nM (active).
Still for that read-out and setting: for `COc1cc(OC2CCN(C)CC2)ccc1Nc1ncc2c(n1)n(C1CCCC1)c(=O)n2C` the value was 9350 nM (active); for `Nc1ncnc2c1c(-c1cccc(OCc3ccccc3)c1)cn2C1CC(CN2CCCC2)C1` (configuration not stated), 7430 nM (active); for `CC(C)c1cc(C(=O)N2Cc3ccc(CN4CCN(C)CC4)cc3C2)c(O)cc1O`, 105 nM (active).
